Source: PubChem BioAssay AID1159580 (chemical genetic matrix, 2015)
Screen size: about 5,500 compounds; about 2,000 (36%) were called active. Another 18% or so got no clear call; they are omitted. No stated cut-off is given here; in the data, active means normalized growth mostly below about 0.91 (no sharp cut-off); inconclusive means no clear call, values can overlap the other calls; inactive means mostly above about 0.92. Some of the results follow.

Test: chemical genetic growth profiling, strain panel (AID 1159580);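 further: tested at 20 µM; growth read once vehicle control cultures reached saturation at 30 °C; 1 = growth at the plate median or of vehicle wells; lower values mean less growth of the strain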
Settings: S. cerevisiae deletion strains, growth OD

Measured: normalized growth

CC(=O)O[C@H]1CCC2(C)C3=C(CCC2C1(C)C)[C@@]1(C)CC[C@@H](C(C)CCC=C(C)C)[C@]1(C)CC3 (some centres undefined)
active: locus YKL009W, strain mrt4, hits give low values 0.846 | locus YLR371W, strain rom2, hits give low values 1.1 [resistant]
inactive: locus YJL168C, strain set2, hits give low values 1.06 | locus YJL187C, strain SWE1 (second series), hits give low values 0.989 | locus YJL187C, strain SWE1, hits give low values 1.01 | locus YJR043C, strain POL32, hits give low values 0.941 | locus YJR075W, strain HOC1, hits give low values 1.04 | locus YKL068W, hits give low values 1.04 | locus YKL085W, strain MDH1 (second series), hits give low values 1.03 | locus YKL085W, strain MDH1, hits give low values 1.03 | locus YKL160W, strain elf1, hits give low values 1.02 | locus YKR001C, strain vps1, hits give low values 0.997 | locus YKR026C, strain gcn3, hits give low values 1.04 | locus YKR091W, strain srl3, hits give low values 1.03 | locus YLL001W, strain dnm1, hits give low values 1.03 | locus YLL026W, hits give low values 1.02 | locus YLL041C, strain sdh2, hits give low values 1.05 | locus YLR027C, strain aat2, hits give low values 1.04 | locus YLR039C, strain RIC1, hits give low values 1.08 | locus YLR058C, strain SHM2, hits give low values 1.01 | locus YLR102C, strain apc9, hits give low values 1.05 | locus YLR221C, strain rsa3, hits give low values 1.03 | locus YLR258W, strain gsy2, hits give low values 1.04 | locus YLR262C, strain YPT6 (second series), hits give low values 1.02 | locus YLR262C, strain YPT6, hits give low values 0.994 | locus YLR268W, strain sec22, hits give low values 1.02 | locus YLR320W, strain mms22, hits give low values 1.05 | locus YLR330W, strain CHS5, hits give low values 1.03 | locus YLR342W, strain FKS1 (second series), hits give low values 0.953 | locus YLR342W, strain FKS1, hits give low values 1.04 | locus YLR357W, strain rsc2, hits give low values 1.04 | locus YLR370C, strain arc18, hits give low values 1.02 | locus YLR384C, strain iki3, hits give low values 1.05 | locus YLR418C, strain cdc73, hits give low values 1.09 | locus YML016C, strain PPZ1, hits give low values 1.05 | locus YML032C, strain rad52, hits give low values 0.994 | locus YML120C, strain ndi1, hits give low values 1.03 | locus YML124C, strain tub3, hits give low values 1.06 | locus YMR058W, strain fet3, hits give low values 1.03 | locus YMR078C, strain ctf18, hits give low values 1.08 | locus YMR125W, strain sto1, hits give low values 1.03 | locus YMR129W, hits give low values 1.03 | locus YMR205C, strain PFK2, hits give low values 1.04 | locus YMR223W, strain ubp8, hits give low values 1.01 | locus YMR231W, strain pep5, hits give low values 1 | locus YMR307W, strain GAS1, hits give low values 0.972 | locus YNL067W, strain RPL9B, hits give low values 0.969 | locus YNL071W, strain lat1, hits give low values 1.03 | locus YNL209W, strain ssb2, hits give low values 1.04 | locus YNL233W, strain BNI4, hits give low values 1.04 | locus YNL248C, strain rpa49, hits give low values 1.02 | locus YNL250W, strain rad50, hits give low values 1.04 | locus YNL271C, strain bni1, hits give low values 1.05 | locus YNL298W, strain CLA4, hits give low values 0.986 | locus YNL307C, strain MCK1, hits give low values 1.07 | locus YNL322C, strain KRE1 (second series), hits give low values 1.03 | locus YNR049C, strain mso1, hits give low values 1.03 | locus YNR052C, strain pop2, hits give low values 0.99 | locus YOL012C, strain htz1 1.57 | locus YOL147C, strain pex11, hits give low values 1.05 | locus YOR001W, strain rrp6, hits give low values 1.01 | locus YOR061W, strain CKA2, hits give low values 0.996 | locus YOR069W, strain VPS5, hits give low values 1.03 | locus YOR070C, strain gyp1, hits give low values 1.01 | locus YOR080W, strain dia2, hits give low values 1.02 | locus YOR083W, strain WHI5, hits give low values 1.01 | locus YOR106W, strain vam3, hits give low values 1 | locus YOR136W, strain idh2, hits give low values 1.04 | locus YOR144C, strain elg1, hits give low values 1.04 | locus YOR184W, strain ser1, hits give low values 0.926 | locus YOR265W, strain rbl2, hits give low values 1.03 | locus YOR270C, strain vph1, hits give low values 0.999 | locus YOR290C, strain snf2, hits give low values 1.02 | locus YOR316C, strain cot1, hits give low values 1.06 | locus YPL051W, strain arl3, hits give low values 1.01 | locus YPL078C, strain atp4, hits give low values 1.02 | locus YPL106C, strain sse1, hits give low values 1.09 | locus YPL240C, strain hsp82, hits give low values 1.03 | locus YPL241C, strain CIN2, hits give low values 1.05 | locus YPR119W, strain clb2, hits give low values 1.06 | locus YPR141C, strain kar3, hits give low values 1.08 | locus YPR163C, strain tif3, hits give low values 1.04 | locus YPR167C, strain met16, hits give low values 1.03 | strain wtn01, hits give low values 0.997
